Data published in PubChem BioAssay AID2284140 (EPA ToxCast).
The source made the active and inactive calls. The calls were made as follows: active = hit-call score of the fitted dose curve at least 0.9, where 1 is the maximum; inactive = score below 0.9.

Biological target: Tyrosine-protein kinase SYK (Homo sapiens) (UniProt P43405)
Experiment: ERF_FR_ENZ_hSYK: Eurofins (ERF) Enzymatic Radiometric [Km ATP] KinaseProfiler LeadHunter Assay for human Syk Tyrosine Kinase
Description: ERF_FR_ENZ_hSYK is a biochemical, single-readout assay that uses extracted gene-proteins in a cell-free assay. Measurements were taken 0.5 hour after chemical dosing in a 96-well plate. See Syk Human TK Kinase Enzymatic LANCE Assay [Km ATP], Cerep.ERF_FR_ENZ_hSYK is an assay component calculated from the ERF_FR_ENZ_hSYK assay. It is designed to measure enzyme activity using a type of enzyme reporter as detected by fluorescence intensity with LANCE technology.Data from the assay component ERF_FR_ENZ_hSYK was analyzed at the assay endpoint, ERF_FR_ENZ_hSYK, in the positive analysis fitting direction relative to DMSO as the negative control and baseline of activity. Using a type of enzyme reporter, loss-of-signal activity can be used to understand changes in enzymatic activity as they relate to gene SYK. To generalize the intended target to other relatable targets, this assay endpoint is annotated to the kinase intended target family, where the subfamily is spleen tyrosine kinase.
Syk (h) is incubated with 50 mM Tris pH 7.5, 0.1 mM EGTA, 0.1 mM Na3VO4, 0.1% […], 0.1 mg/ mL poly(Glu, Tyr) 4:1, 10 mM MgAcetate and [gamma-33P]-ATP (specific activity and concentration as required). The reaction is initiated by the addition of the Mg/ATP mix. After incubation for 40 minutes at room temperature, the reaction is stopped by the addition of phosphoric acid to a concentration of 0.5%. […]

Compound | outcome
O=C(/C=C/c1ccc(O)cc1)CC(=O)/C=C/c1ccc(O)cc1 | inactive
